Reference: PubChem BioAssay
Active and inactive are the calls of the source.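 The calls were made as follows: active = inhibition of the reporter signal at or above 50%; inactive = inhibition below 50%.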

Assay: TLR3 IRF3 reporter activation blockers – cell-based, poly I:C stimulus, luciferase, 10K MLSCN set, primary screen (AID 602277)
Details: HEK293-TLR3 RL24 IRF3 luciferase reporter, at 10 µM, stronger effect = higher value

inhibition, inactive:
CCSc1nnc(NC(=O)C(CC)(C(F)(F)F)C(F)(F)F)s1 -31.4%
N#CC1=C(N)OC2=C(C(=O)CCC2)C1CCc1ccccc1 (stereo not given) 15.7%
Cc1cc(OCC(=O)Nc2ccc3oc(-c4ccncc4)nc3c2)ccc1Cl -47.1%
CCSc1nc(O)c(C2OC(=O)c3c2ccc(OC)c3OC)c(=O)n1-c1ccccc1 (stereo not given) 25.6%
Cc1c(C)c2cc(Cl)c(O)c(CN3CCCCC3)c2oc1=O 6.59%
